Measured values reported in PubChem BioAssay (NCI).
The panel holds about 79,000 compounds, 15% with a hit somewhere; the sample as a whole holds those more often. Unmarked numbers belong to inactive results. Rule as the data show it: active = growth inhibition above about 70%; inactive = the rest.

Experiment: NCI Yeast Anticancer Drug Screen. Data for the sgs1 mgt1 strain (AID 161);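 also: 0% = growth of cultures given vehicle only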
Details: S. cerevisiae sgs1 mgt1 strain, at 50.0 µM, stronger effect = higher value
Summary of the method: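 Read-out: growth inhibition vs vehicle controls. Cells: mutant yeast strain deficient in DNA damage repair.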

Point of comparison: `Cn1nc2c(c1-c1ccncc1)CCc1ccccc1-2`, growth inhibition 36%. Against it:
- c1ccc(N=C(Nc2ccccc2)N2CCCC2)cc1 — lower, -28.1%
- Nc1nc(C(F)(F)F)nc(N)c1N — lower, 15.1%
- O=C(CCCCc1ccccc1)NO — lower, 14.4%
- CCCC(C)OS(=O)(=O)c1ccc(C)cc1 (stereo not given) — lower, 0.75%
- CC(C)(N)COCOCC(C)(C)N — lower, -1.15%
- CN1CCC(CNc2ccccc2)CC1 — lower, 6.05%
- NC(=S)n1nc(-c2ccccc2)c(N=Nc2cccc([N+](=O)[O-])c2)c1-c1ccccc1 — lower, 31.1%
- CCC1(CC)NC(=S)NC1=S — lower, 26.4%
- CCOC1C=CCCO1 (stereo not given) — lower, 8.65%
- COc1cc2c(c3c1/c(=N\N=c1/c4ccccc4n(C)c4c5c(cc(OC)c14)OC(C)(C)C=C5)c1ccccc1n3C)C=CC(C)(C)O2 — higher, 64.5%
- CCOC(=O)/C=C/c1ccc([N+](=O)[O-])cc1 — lower, 9.15%
- CCCCCCCCCCCCCC(=O)OCC1OC(n2cc(F)c(=O)[nH]c2=O)C(N)C(OC(=O)CCCCCCCCCCCCC)C1O (stereo not given) — lower, 22.5%
- CCNC(=O)CCC(NS(=O)(=O)c1ccc(NC(=O)c2ccc(Cl)cc2)cc1)C(=O)O (stereo not given) — lower, -26%
- CC1CP(=O)(Cc2ccccc2)C(C)(c2ccccc2)C1=O (stereo not given) — lower, 31.4%
